The source of these data is PubChem BioAssay (EPA / NIEHS).

A short description of assay [1]: BSK_3C_Proliferation: Cell Proliferation Assessment in the BioMAP Diversity Plus: 3C Assay (AID 2283006).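 For AC50: potency may reflect either rise or fall in cell number versus DMSO.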 As to conditions: primary human endothelial cells (HUVEC). The essentials:
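Proliferation as total protein: sulforhodamine B (0.1%) stain of TCA-fixed subconfluent human umbilical vein endothelial cells, absorbance 560 nm, 48 h after dosing. Activity fitted in both directions against DMSO baseline.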

Read-out in assay [2]: E-selectin (Homo sapiens) (UniProt P16581)
Description: BSK_3C_Eselectin: BioMAP Diversity Plus: 3C Assay for Eselectin Biomarker Activity (AID 2283015).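 For outcome: cell surface E-selectin protein quantified by ELISA 24 h after dosing.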 As to conditions: primary human endothelial cells (HUVEC); actives raise or lower the signal. In outline: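 E-selectin ELISA readout, fitted bidirectionally relative to DMSO, taken 24 h post-dosing in HUVEC cultures of the 3C system. Overt cytotoxicity tracked with sulforhodamine B staining of parallel wells.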

Read-out in assay [3]: Interleukin-1 alpha (IL1a), IL1A (gene 3552)
Briefly: BSK_BE3C_IL1a: BioMAP Diversity Plus: BE3C Assay for Interleukin-1 alpha (IL1a) Biomarker Activity (AID 2283016). To be noted: primary human bronchial epithelial cells; actives raise or lower the signal. In outline: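 IL-1a measured by ELISA after 24 h treatment of human primary bronchial epithelial cells, with gain or loss of signal fitted versus DMSO. Parallel cultures stained with SRB gauge overt cytotoxicity.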

Read-out in assay [4]: Monocyte Chemoattractant Protein-1 (MCP1), CCL2 (gene 6347)
Briefly: BSK_3C_MCP1: BioMAP Diversity Plus: 3C Assay for Monocyte Chemoattractant Protein-1 (MCP1) Biomarker Activity (AID 2283017). As to conditions: primary human endothelial cells (HUVEC); actives raise or lower the signal. In outline: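 MCP-1 was measured by ELISA 24 h after dosing in primary HUVEC 3C cultures and fitted in both directions relative to DMSO; cytotoxicity was checked by SRB total-protein staining in parallel wells.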

Read-out in assay [5]: Interleukin-8 (IL8), CXCL8 (gene 3576)
Description: BSK_3C_IL8: BioMAP Diversity Plus: 3C Assay for Interleukin-8 (IL8) Biomarker Activity (AID 2283020). As to conditions: primary human endothelial cells (HUVEC); actives raise or lower the signal. In outline:
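IL-8 was measured by ELISA in HUVEC cultures 24 h after chemical dosing, with gain or loss of signal fitted relative to DMSO. Parallel SRB total-protein staining tracked overt cytotoxicity.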

Assay [6] in a line: BSK_3C_SRB: Viability Assessment in the BioMAP Diversity Plus: 3C Assay (AID 2283023).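 Note: fitted both ways against DMSO so a hit may be signal rise or drop.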 To be noted: primary human endothelial cells (HUVEC). In outline: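 Cytotoxicity readout in parallel HUVEC 3C cultures: after 24 h compound exposure, cells fixed with 10% TCA, stained with 0.1% SRB and read at 560 nm. Gain or loss relative to DMSO fitted.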
Read-out in assay [7]: Matrix Metallopeptidase 1 (MMP1), MMP1 (gene 4312)
Briefly: BSK_BE3C_MMP1: BioMAP Diversity Plus: BE3C Assay for Matrix Metallopeptidase 1 (MMP1) Biomarker Activity (AID 2283024). To be noted: primary human bronchial epithelial cells; actives raise or lower the signal. The essentials:
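ELISA measurement of MMP-1 after 24 h compound exposure of primary human bronchial epithelial cells. Changes in either direction fitted relative to DMSO; parallel SRB staining checked overt cytotoxicity.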

Read-out in assay [8]: Pselectin, SELP (gene 6403)
Description: BSK_4H_Pselectin: BioMAP Diversity Plus: 4H Assay for Pselectin Biomarker Activity (AID 2283026). To be noted: primary human endothelial cells (HUVEC); actives raise or lower the signal. In outline:
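ELISA of surface P-selectin on HUVEC, 24 h after dosing, with parallel SRB staining (0.1% after 10% TCA fixation, 560 nm) for overt cytotoxicity. Activity fitted in both directions relative to DMSO.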

The nature of assay [9]: BSK_4H_SRB: Viability Assessment in the BioMAP Diversity Plus: 4H Assay (AID 2283027).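 For AC50: curves fitted both ways versus DMSO so AC50 may be loss or gain.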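 Note: cells exposed to compound for 24 h before staining.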 As to conditions: primary human endothelial cells (HUVEC). In outline: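 HUVEC, 24 h post-dose; 10% TCA fix, 0.1% SRB stain, A560 nm. Total protein = overt cytotoxicity, parallel to biomarker read. Bidirectional fit vs DMSO baseline.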
Assay [10] in a line: BSK_BE3C_SRB: Viability Assessment in the BioMAP Diversity Plus: BE3C Assay (AID 2283028).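 For AC50: fitted both ways so AC50 may mark signal gain or loss versus DMSO.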 As to conditions: primary human bronchial epithelial cells. The essentials: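 Cytotoxicity read-out: SRB (0.1%) staining of TCA-fixed (10%) human lung bronchial epithelial cells, absorbance 560 nm, 24 h post-dosing. Curves fitted both directions relative to DMSO.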
Read-out in assay [11]: Thrombomodulin, THBD (gene 7056)
Briefly: BSK_3C_Thrombomodulin: BioMAP Diversity Plus: 3C Assay for Thrombomodulin Biomarker Activity (AID 2283029). As to conditions: primary human endothelial cells (HUVEC); actives raise or lower the signal. The essentials:
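ELISA measurement of thrombomodulin on HUVEC surface 24 h after chemical dosing; activity fitted in both directions relative to DMSO vehicle.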

Read-out in assay [12]: Vascular endothelial growth factor receptor 2 (Homo sapiens) (UniProt P35968)
Description: BSK_4H_VEGFRII: BioMAP Diversity Plus: 4H Assay for Vascular endothelial growth factor receptor 2 (VEGFR2) Biomarker Activity (AID 2283031).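 For AC50: cell-surface VEGFR2 protein level quantified by ELISA.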 As to conditions: primary human endothelial cells (HUVEC); actives raise or lower the signal. In outline:
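Measured by ELISA after 24 h of compound treatment: VEGFR2 on primary human umbilical vein endothelial cells, fitted in both directions relative to DMSO. Parallel cultures received SRB staining (560 nm) for overt cytotoxicity.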

Read-out in assay [13]: Interferon-gamma inducible Protein 10 (IP10), CXCL10 (gene 3627)
Briefly: BSK_BE3C_IP10: BioMAP Diversity Plus: BE3C Assay for Interferon-gamma inducible Protein 10 (IP10) Biomarker Activity (AID 2283034). To be noted: primary human bronchial epithelial cells; actives raise or lower the signal. In outline: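 IP-10 quantified by ELISA in human primary bronchial epithelial cell cultures at 24 hours post-dosing. Gain or loss of signal fitted relative to DMSO; parallel SRB staining assessed overt cytotoxicity.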

Read-out in assay [14]: Urokinase-type plasminogen activator receptor (uPAR), PLAUR (gene 5329)
Description: BSK_BE3C_uPAR: BioMAP Diversity Plus: BE3C Assay for Urokinase-type plasminogen activator receptor (uPAR) Biomarker Activity (AID 2283039).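 For outcome: cells exposed to compound for one day before measurement.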 As to conditions: primary human bronchial epithelial cells; actives raise or lower the signal. The essentials:
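uPAR levels were measured by ELISA after 24 h compound treatment of primary human bronchial epithelial cells, fitted in both directions relative to DMSO. Parallel SRB staining served as the cytotoxicity read-out.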

Read-out in assay [15]: Interleukin-6 (IL6), IL6 (gene 3569)
Briefly: BSK_CASM3C_IL6: BioMAP Diversity Plus: CASM3C Assay for Interleukin-6 (IL6) Biomarker Activity for (AID 2283040). As to conditions: primary human coronary artery smooth muscle cells; actives raise or lower the signal.

Read-out in assay [16]: Macrophage colony-stimulating factor (MCSF), CSF1 (gene 1435)
Briefly: BSK_CASM3C_MCSF: BioMAP Diversity Plus: CASM3C Assay for Macrophage colony-stimulating factor (MCSF) Biomarker Activity (AID 2283044).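 Note: M-CSF protein amount quantified by ELISA after 24 h exposure.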 To be noted: primary human coronary artery smooth muscle cells; actives raise or lower the signal.

Read-out in assay [17]: Low-density lipoprotein receptor (LDLR), LDLR (gene 3949)
Briefly: BSK_CASM3C_LDLR: BioMAP Diversity Plus: CASM3C Assay for Low-density lipoprotein receptor (LDLR) Biomarker Activity (AID 2283045).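 Note: LDLR protein level on the cell surface quantified by ELISA.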 To be noted: primary human coronary artery smooth muscle cells; actives raise or lower the signal.

Read-out in assay [18]: Monocyte Chemoattractant Protein-1 (MCP1), CCL2 (gene 6347)
Description: BSK_CASM3C_MCP1: BioMAP Diversity Plus: CASM3C Assay for Monocyte Chemoattractant Protein-1 (MCP1) Biomarker Activity (AID 2283046).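 Note: MCP-1 level quantified by ELISA 24 h after dosing.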 To be noted: primary human coronary artery smooth muscle cells; actives raise or lower the signal.

The nature of assay [19]: BSK_CASM3C_Proliferation: Cell Proliferation Assessment in the BioMAP Diversity Plus: CASM3C Assay (AID 2283047).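 Note: sub-confluent cells exposed 48 h before staining; fitted both ways against DMSO so gain or loss of cell number.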 To be noted: primary human coronary artery smooth muscle cells.
Read-out in assay [20]: Human Leukocyte Antigen - DR isotype (HLADR), HLA-DRA (gene 3122)
Briefly: BSK_CASM3C_HLADR: BioMAP Diversity Plus: CASM3C Assay for Human Leukocyte Antigen - DR isotype (HLADR) Biomarker Activity (AID 2283043).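 Note: cell-surface HLA-DR protein level quantified by ELISA.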 As to conditions: primary human coronary artery smooth muscle cells; actives raise or lower the signal.

Active and inactive are the calls of the source. Rule for the calls: active = hit-call score of the fitted dose curve at least 0.9, where 1 is the maximum; inactive = score below 0.9.

Chain of E-selectin (Homo sapiens) (P16581 whole entry, looked up): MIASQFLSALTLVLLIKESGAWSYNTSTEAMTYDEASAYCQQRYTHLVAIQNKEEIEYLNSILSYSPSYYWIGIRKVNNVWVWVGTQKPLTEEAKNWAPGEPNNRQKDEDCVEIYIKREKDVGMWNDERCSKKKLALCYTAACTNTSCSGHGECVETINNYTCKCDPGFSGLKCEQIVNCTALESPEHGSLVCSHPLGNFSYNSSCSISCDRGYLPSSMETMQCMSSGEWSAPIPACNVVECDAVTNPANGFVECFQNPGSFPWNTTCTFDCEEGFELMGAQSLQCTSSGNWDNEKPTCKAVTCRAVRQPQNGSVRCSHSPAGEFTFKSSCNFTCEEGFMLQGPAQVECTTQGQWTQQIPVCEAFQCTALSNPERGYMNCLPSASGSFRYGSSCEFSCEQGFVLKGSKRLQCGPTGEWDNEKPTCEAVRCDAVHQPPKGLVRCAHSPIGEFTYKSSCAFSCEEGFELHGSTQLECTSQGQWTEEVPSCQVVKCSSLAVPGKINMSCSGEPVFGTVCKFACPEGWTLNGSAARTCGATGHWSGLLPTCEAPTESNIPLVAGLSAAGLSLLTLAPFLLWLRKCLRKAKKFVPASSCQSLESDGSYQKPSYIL

In the case of `Nc1ccc(-c2ccc(N)c(N)c2)cc1N`, the outcome in assay [1], in assay [3], in assay [4], in assay [5], in assay [6] and in assay [7] was inactive. For the same compound, the result in assay [9], in [10], in [11], in [12], in assay [13] and in assay [14] was inactive. Further, the outcome in assay [15], in [17], in assay [18] and in assay [19] was inactive. Further, the figures for the concentration at half-maximal activity (AC50) in assay [2], in assay [8] and in [16] were 8.29 µM (active), 24.9 µM (active) and 8.36 µM (active), respectively.
For `Oc1cc(Cl)ccc1Cl`, the outcome in assay [1], in assay [2], in assay [3], in assay [4], in assay [5] and in assay [6] was inactive. Moreover, the outcome in assay [7], in assay [8], in assay [9], in assay [10], in assay [11] and in assay [12] was inactive. For the same compound, the outcome in [13], in [14], in assay [15], in assay [20], in assay [16] and in assay [17] was inactive. Further, the result in assay [18] and in [19] was inactive.
As to `O=P1(NCCCl)OCCCN1CCCl` (stereo not drawn), the result in [1], in assay [2], in [3], in assay [4], in assay [5] and in assay [6] was inactive. The result in assay [7], in [8], in [9], in [10], in assay [11] and in [12] was inactive. Besides, the outcome in assay [13], in assay [14], in assay [15], in [20], in assay [16] and in assay [17] was inactive. Further, the result in assay [18] and in assay [19] was inactive.
For the compound `CC(C)(c1cc(Cl)c(O)c(Cl)c1)c1cc(Cl)c(O)c(Cl)c1`, the AC50 – broadly, the concentration giving half of the maximal activity seen – is 15.2 µM (active) in assay [1]; 12 µM (active) in [2]; 5.29 µM (active) in assay [3]; 12.3 µM (active) in [4]; 20 µM (active) in assay [5]; 9.54 µM (active) in assay [6]. Besides, the AC50 in [7] is 9.58 µM (active); in assay [8], 27.8 µM (active); in [9], 29 µM (active); in [10], 6.38 µM (active); in assay [11] it was 20 µM (active); in assay [12] it was 6.9 µM (active). The half-maximal activity concentration (AC50) in assay [13] is 7.58 µM (active); in [14] it was 5.31 µM (active); in assay [15], 36.4 µM (active); in assay [20] it was 27.9 µM (active); in [16] it was 20 µM (active); in [18], 32.6 µM (active). For the same compound, the AC50 in [19] was 32.6 µM (active).
Consider `CC(C)CCCCCCCOP(=O)(Oc1ccccc1)Oc1ccccc1`, for which the AC50 was 10.1 µM (active) in assay [1]; 20 µM (active) in [2]; 5.34 µM (active) in [3]; 10.7 µM (active) in assay [4]; 20 µM (active) in assay [5]; 9.85 µM (active) in assay [6]. Also, the AC50 in assay [8] is 15.1 µM (active); in assay [9], 20 µM (active); in assay [10], 32.6 µM (active); in assay [11] it was 20 µM (active); in [12], 10.9 µM (active); in assay [13] it was 28 µM (active). Further, the AC50 in assay [16] is 0.173 µM (active); in assay [17], 6.45 µM (active). Besides, the result in [7], in [14], in assay [15], in assay [20], in [18] and in assay [19] was inactive.
Regarding `CCc1cc(C)cc(CC)c1-c1c(OC(=O)C(C)(C)C)n2n(c1=O)CCOCC2`, the outcome in assay [1], in assay [3], in [4], in assay [6], in [7] and in assay [8] was inactive. The outcome in assay [9], in [10], in assay [11], in [12], in [13] and in [14] was inactive. Further, the outcome in [15] and in assay [18] was inactive. Besides, the concentration at half-maximal activity (AC50) is 5.7 µM (active) in [2]; 0.0209 µM (active) in [5]; 3.97 µM (active) in [20]; 0.975 µM (active) in assay [16]; 2.79 µM (active) in [17]; 20 µM (active) in assay [19].
